Measured values published in PubChem BioAssay.
Calls of active or inactive are those of the source.

What was measured:
Albumin (Bos taurus) = Albumin (Bos taurus) (UniProt P02769); experiment: bovine serum albumin binders on microarray, profiling panel, artefact control for SMM control protein annotation, biochemical, small-molecule microarray, Alexa647 label, 635/667 nm fluorescence (AID 1118); details: BSA-A647 binding, fluorescence 635 nm, higher = more signal;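 further: score merges 667 nm emission intensity and signal-to-noise per printed compound spot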
[1] = small-molecule microarray binders of probe aXIP, primary screen, biochemical, NeuroSMM set, 635/667 nm fluorescence (AID 1119); details: higher = more signal, called active from +8 up or from −8 down;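 further: probe is the protein aXip251-270 applied at 1 µg/mL to compound-printed slides; binding of probe to printed compounds measured as 667 nm fluorescence plus signal to noise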
[2] = small-molecule binders of probe aNOTCH3, primary screen, biochemical, small-molecule microarray, 635/667 nm fluorescence (AID 1120); details: higher = more signal;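 further: probe is a biotin-tagged antibody raised against NOTCH3 rather than NOTCH3 protein; score merges spot fluorescence near 667 nm with spot signal to noise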
[3] = small-molecule binders of probe aNOTCH2, primary screen, biochemical, small-molecule microarray, 635/667 nm fluorescence (AID 1121); details: higher = more signal;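 further: score merges feature fluorescence read at 667 nm with its signal to noise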
[4] = target: Carbonic anhydrase 2 (Homo sapiens) (UniProt P00918); experiment: CAII small-molecule binders, profiling panel, biochemical, small-molecule microarray, Alexa647-labelled CAII (AID 1122); details: CAII-A647 binding fluorescence, higher = more signal
[5] = COS7 lysate on small-molecule microarray, probe aHis, 635 nm (AID 1123); details: COS7 cell lysate, fluorescence, higher = more signal;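 further: z-score combines 667nm fluorescence intensity with signal-to-noise per printed compound spot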
[6] = compound binding in COS7 lysate, probe aLAP1, primary screen, cell lysate, small-molecule microarray (AID 1124); details: probe aLAP1, fluorescence, higher = more signal;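 further: lysate comes from COS7 cells expressing LAP1 and is applied at 0.3 µg/mL; score merges spot fluorescence near 667 nm with signal-to-noise over triplicate slides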
Sam68 (KHDRBS1) = experiment: Sam68 small-molecule binders, primary screen, biochemical, small-molecule microarray, 635 nm fluorescence (AID 1125); details: small-molecule microarray binding, higher = more signal;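 further: score merges 667 nm channel intensity with signal to noise over triplicate slides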
[7] = tested on: Chordin-like protein 2 (CHRDL2); experiment: CHRDL2 small-molecule binders, primary screen, biochemical, small-molecule microarray, 635 nm fluorescence (AID 1126); details: small-molecule microarray binding, fluorescence 635 nm; higher = more signal;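 further: printed compound slides probed with Chrdl2 protein at 4 µg/mL for 1 h at 4 C; score merges 667 nm emission intensity with signal to noise over three replicate slides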
[8] = target: Concanavalin-A (Canavalia ensiformis) (UniProt P02866); experiment: ConA small-molecule binders, primary screen, artefact control for SMM control protein annotation, biochemical, small-molecule microarray, Alexa647 label, 635 nm (AID 1127); details: ConA-A647 binding fluorescence, higher = more signal;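 further: z combines 667 nm emission intensity with signal-to-noise across three replicate slides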
[9] = anti-His antibody binders, primary screen, artefact control for SMM control protein annotation, biochemical, small-molecule microarray, 635 nm fluorescence (AID 1128); details: anti-His Alexa647 antibody binding, higher = more signal;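 further: score merges feature fluorescence with signal-to-noise for each printed compound spot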
[10] = tested on: Human papillomavirus type 1a E7 protein (residues 1-88); experiment: HPV1a E7 small-molecule binders, primary screen, biochemical, small-molecule microarray, residues 1-88, 635 nm (AID 1129); details: small-molecule microarray binding, fluorescence 635 nm; higher = more signal
[11] = target: Focal adhesion kinase 1 (Homo sapiens) (UniProt Q05397); experiment: small-molecule microarray binders of FAK, primary screen, biochemical, 635/667 nm fluorescence, BSA, DTT (AID 1130); details: PTK2 binding, 635 nm fluorescence, higher = more signal;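 further: composite of spot emission at 667 nm and signal to noise over triplicate slides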
[12] = tested on: Fibrinogen (Alexa647-labelled); experiment: fibrinogen binders on compound microarrays, profiling panel, artefact control for SMM control-protein annotation, biochemical, small-molecule microarray, 635/667 nm fluorescence (AID 1131); details: fibrinogen-A647 binding fluorescence, higher = more signal;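 further: z-score merges 667 nm fluorescence with per-spot signal-to-noise over triplicate slides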
[13] = target: Follistatin (Homo sapiens) (UniProt P19883); experiment: follistatin binders on small-molecule microarrays, primary screen, biochemical, small-molecule microarray, 635/667 nm fluorescence (AID 1132); details: FST binding, 635 nm fluorescence, higher = more signal
[14] = target: Fibroblast growth factor 2 (Homo sapiens) (UniProt P09038); experiment: FGF2 binders on small-molecule microarrays, primary screen, biochemical, small-molecule microarray, 635/667 nm fluorescence (AID 1133); details: small-molecule microarray binding, FGF2, fluorescence 635/667; higher = more signal
[15] = mitochondrial membrane potential change in A549 cells, profiling panel, cell-based, JC-1 fluorescence, basal, 24 h, 100 nL (AID 1138); details: higher = more signal;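 further: A549 lung adenocarcinoma cells under basal conditions with no added stimulus; test concentration not given here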
Lefty1 = Lefty1 binders on small-molecule microarrays, primary screen, biochemical, small-molecule microarray, 635/667 nm fluorescence (AID 1139); details: small-molecule microarray binding, fluorescence 635/667; higher = more signal
[16] = tested on: wheat germ agglutinin (Triticum aestivum), Alexa647-labelled; experiment: wheat germ agglutinin binders on compound microarrays, profiling panel, artefact control for SMM control-protein annotation, biochemical, small-molecule microarray, 635/667 nm fluorescence (AID 1140); details: WGA-A647 binding, 635 nm fluorescence, higher = more signal;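 further: score merges 667 nm feature emission with signal to noise over triplicate slides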
[17] = target: Luciferin 4-monooxygenase (Photinus pyralis) (UniProt P08659); experiment: firefly luciferase enzyme inhibitors, primary screen, biochemical, luminescence, purified enzyme, 2006 set (AID 1141); details: SteadyGlo luminescence, 30 min, higher = more signal, called active from +8 up or from −8 down;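 further: cell-free assay with purified firefly luciferase at 100 ng per well in PBS; test concentration not given here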
Luciferin 4-monooxygenase (Photinus pyralis), sequence (P08659 whole entry, looked up): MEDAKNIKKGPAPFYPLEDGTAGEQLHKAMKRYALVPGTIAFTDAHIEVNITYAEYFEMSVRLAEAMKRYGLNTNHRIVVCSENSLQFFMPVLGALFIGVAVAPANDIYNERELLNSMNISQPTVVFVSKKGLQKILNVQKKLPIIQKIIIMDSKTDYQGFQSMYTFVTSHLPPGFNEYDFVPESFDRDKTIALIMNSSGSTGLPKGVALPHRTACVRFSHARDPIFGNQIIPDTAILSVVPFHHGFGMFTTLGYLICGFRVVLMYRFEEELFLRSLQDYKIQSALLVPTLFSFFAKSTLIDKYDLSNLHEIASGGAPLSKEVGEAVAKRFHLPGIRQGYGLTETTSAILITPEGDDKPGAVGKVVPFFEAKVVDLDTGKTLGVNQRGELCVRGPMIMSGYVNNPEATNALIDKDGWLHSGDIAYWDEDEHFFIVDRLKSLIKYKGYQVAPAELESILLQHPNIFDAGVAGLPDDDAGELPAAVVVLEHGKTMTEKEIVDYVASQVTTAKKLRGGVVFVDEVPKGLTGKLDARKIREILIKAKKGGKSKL

Albumin (Bos taurus), sequence (P02769 whole entry, looked up): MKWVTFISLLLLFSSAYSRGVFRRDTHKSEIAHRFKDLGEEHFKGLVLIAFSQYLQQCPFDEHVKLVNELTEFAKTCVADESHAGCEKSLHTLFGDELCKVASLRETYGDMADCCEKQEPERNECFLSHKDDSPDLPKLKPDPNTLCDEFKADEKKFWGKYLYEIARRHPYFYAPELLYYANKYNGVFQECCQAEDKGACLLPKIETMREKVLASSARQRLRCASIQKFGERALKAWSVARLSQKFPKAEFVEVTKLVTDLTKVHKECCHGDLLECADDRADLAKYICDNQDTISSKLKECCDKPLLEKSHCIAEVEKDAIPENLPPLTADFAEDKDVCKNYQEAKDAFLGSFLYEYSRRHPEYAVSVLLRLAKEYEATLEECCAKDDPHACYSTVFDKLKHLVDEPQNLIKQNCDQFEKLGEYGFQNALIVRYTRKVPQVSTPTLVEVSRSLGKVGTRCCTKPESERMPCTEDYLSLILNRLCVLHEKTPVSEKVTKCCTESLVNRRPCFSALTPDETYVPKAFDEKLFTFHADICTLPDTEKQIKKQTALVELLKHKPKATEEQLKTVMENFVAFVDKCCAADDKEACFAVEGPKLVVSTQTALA
Concanavalin-A (Canavalia ensiformis), sequence (P02866 whole entry, looked up): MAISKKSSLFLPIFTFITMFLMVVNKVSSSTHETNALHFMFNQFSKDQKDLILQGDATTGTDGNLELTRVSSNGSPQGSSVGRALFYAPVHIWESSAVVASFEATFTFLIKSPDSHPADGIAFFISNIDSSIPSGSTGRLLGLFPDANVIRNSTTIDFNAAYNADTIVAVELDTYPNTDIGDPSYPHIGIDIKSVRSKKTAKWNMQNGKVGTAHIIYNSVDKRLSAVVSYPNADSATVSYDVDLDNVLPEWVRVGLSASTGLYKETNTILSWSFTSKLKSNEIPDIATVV
Follistatin (Homo sapiens), sequence (P19883 whole entry, looked up): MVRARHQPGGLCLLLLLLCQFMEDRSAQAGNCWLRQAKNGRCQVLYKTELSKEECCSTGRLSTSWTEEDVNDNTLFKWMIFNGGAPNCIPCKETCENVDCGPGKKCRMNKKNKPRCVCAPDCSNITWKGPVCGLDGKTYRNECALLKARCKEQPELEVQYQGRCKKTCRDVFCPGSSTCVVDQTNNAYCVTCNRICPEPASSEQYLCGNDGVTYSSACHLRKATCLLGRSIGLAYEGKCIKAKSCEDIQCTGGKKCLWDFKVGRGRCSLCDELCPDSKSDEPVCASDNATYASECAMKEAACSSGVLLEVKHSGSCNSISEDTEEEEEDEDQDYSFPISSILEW
Fibroblast growth factor 2 (Homo sapiens), sequence (P09038 whole entry, looked up): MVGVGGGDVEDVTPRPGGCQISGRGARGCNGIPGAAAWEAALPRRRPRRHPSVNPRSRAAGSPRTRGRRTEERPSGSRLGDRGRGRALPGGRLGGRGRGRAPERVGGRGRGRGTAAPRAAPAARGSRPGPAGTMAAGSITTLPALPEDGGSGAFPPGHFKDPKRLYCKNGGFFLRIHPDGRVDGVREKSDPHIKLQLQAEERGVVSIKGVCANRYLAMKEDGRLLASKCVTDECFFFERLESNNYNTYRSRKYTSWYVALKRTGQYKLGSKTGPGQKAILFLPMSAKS
Focal adhesion kinase 1 (Homo sapiens), sequence (Q05397 whole entry, looked up): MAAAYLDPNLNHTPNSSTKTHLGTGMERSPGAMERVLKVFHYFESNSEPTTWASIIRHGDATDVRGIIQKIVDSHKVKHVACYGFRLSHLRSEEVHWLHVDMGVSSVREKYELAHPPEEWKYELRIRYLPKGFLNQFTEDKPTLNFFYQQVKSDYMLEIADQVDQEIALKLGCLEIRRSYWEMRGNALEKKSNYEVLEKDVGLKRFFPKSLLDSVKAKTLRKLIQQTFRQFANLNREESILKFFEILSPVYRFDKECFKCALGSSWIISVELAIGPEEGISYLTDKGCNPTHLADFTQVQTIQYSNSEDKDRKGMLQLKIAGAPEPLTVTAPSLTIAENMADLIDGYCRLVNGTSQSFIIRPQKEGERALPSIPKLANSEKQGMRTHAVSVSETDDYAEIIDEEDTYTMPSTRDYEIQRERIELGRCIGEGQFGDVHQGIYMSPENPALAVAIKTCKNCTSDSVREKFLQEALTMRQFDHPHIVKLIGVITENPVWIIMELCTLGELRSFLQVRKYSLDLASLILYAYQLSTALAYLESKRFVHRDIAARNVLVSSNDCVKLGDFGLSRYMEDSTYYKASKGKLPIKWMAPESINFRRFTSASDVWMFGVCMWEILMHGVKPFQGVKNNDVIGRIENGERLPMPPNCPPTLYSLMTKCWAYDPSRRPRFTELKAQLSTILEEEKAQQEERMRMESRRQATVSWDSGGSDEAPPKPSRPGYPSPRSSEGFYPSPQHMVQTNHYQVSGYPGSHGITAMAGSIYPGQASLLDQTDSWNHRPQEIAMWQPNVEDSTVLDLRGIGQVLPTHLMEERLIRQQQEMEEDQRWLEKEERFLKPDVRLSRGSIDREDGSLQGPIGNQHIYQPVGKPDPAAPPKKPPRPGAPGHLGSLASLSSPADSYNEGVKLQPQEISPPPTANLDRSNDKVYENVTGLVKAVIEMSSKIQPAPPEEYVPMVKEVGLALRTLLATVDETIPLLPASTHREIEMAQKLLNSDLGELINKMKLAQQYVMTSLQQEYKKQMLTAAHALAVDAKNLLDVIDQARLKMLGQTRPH

Structure (SMILES) | composite z-score (Albumin (Bos taurus)) | composite Z-score [1] | composite z-score [2] | composite z-score [3] | composite z-score [4] | composite z-score [5] | composite z-score [6] | composite z-score (Sam68 (KHDRBS1)) | composite z-score [7] | composite z-score [8] | composite z-score [9] | composite z-score [10] | composite z-score [11] | composite z-score [12] | composite z-score [13] | composite z-score [14] | z-score [15] | composite z-score (Lefty1) | composite z-score [16] | z-score [17]
CCOC(=O)[C@H](CC(C)C)NC(=O)CCC1CC(OC(=O)NCc2cccc3ccccc23)CC2(CCCC(COC(=O)NCCOC)O2)O1 (stereo not given in full) | 0.222 | -0.166 (inactive) | 0.0306 | -0.0195 | 0.431 | 1.02 | -0.0557 | 1.29 | 0.156 | 0.782 | 0.427 | 1.19 | 0.175 | 0.959 | 0.602 | 0.648 | -0.157 | 0.436 | 0.167 | 0.561 (inactive)
O=c1n(Cc2cc3c(cc2Cl)OCO3)c(=O)n2n1CC[C@@H]1C(=NOCc3ccccc3)[C@H]3O[C@H]3[C@@H](O)[C@@H]12 | 0.0524 | 0.0993 (inactive) | 0.106 | -0.0495 | 0.177 | 0.155 | 0.708 | 0.529 | 0.6 | 0.223 | 0.559 | 0.459 | -0.0758 | 0.623 | 0.444 | 0.784 | 0.679 | 0.716 | 0.125 | -1.8 (inactive)
CC(C)(C)N1C(=O)[C@H]2[C@H]3[C@H](O)[C@H](O)CC(=NOCc4ccccc4)[C@H]3CC[C@H]2C1=O | 0.0116 | -0.491 (inactive) | 0.0961 | -0.057 | -0.0598 | 0.376 | 0.699 | -0.217 | 0.737 | -0.344 | 0.102 | 0.0128 | -0.103 | 0.451 | -0.829 | -0.34 | -0.316 | -0.484 | 0.877 | 0.109 (inactive)
CC(CCN1CCCCc2nc(C)c(C)cc21)=NOC[C@@H](O)COCc1ccco1 | -0.732 | 1.28 (inactive) | 0.149 | -0.137 | -0.297 | -0.964 | -0.125 | 0.428 | 1.63 | -1.26 | 0.111 | -0.91 | 0.0817 | -0.426 | 1.42 | 1.98 | 0.143 | 1.68 | -0.466 | 0.357 (inactive)
COC(=O)CC=C[C@@H](C)[C@@H](C=NO[C@@H]1O[C@H](COC(C)=O)[C@@H](OC(C)=O)[C@H](OC(C)=O)[C@H]1OC(C)=O)NS(=O)(=O)c1ccc(C)cc1 | -0.228 | 0.504 (inactive) | -0.0111 | -0.0984 | -0.701 | -0.323 | -0.045 | 0.682 | -0.051 | -0.909 | -0.588 | -0.231 | 0.14 | -0.083 | 0.484 | 0.35 | -0.63 | 0.647 | -0.986 | 1.08 (inactive)
CCOC(=O)[C@H](CC(C)C)NC(=O)CCC1CC(OC(=O)NCc2ccc3c(c2)OCO3)CC2(CCCC(COC(=O)NCCCN3CCCC3=O)O2)O1 (stereo not given in full) | -0.0359 | -0.0273 (inactive) | 0.0196 | -0.108 | 0.0039 | 0.659 | 0.178 | 1.33 | 0.325 | 1.08 | 0.581 | 1.15 | 0.115 | 0.741 | 0.476 | 1.12 | 1.26 | 0.803 | 0.911 | 0.0579 (inactive)
CO[C@@H]1COC(=O)CC=C[C@H](C)[C@H](OC)COC(=O)[C@H](C)NC(=O)CC=C[C@H]1C | -0.837 | 1.11 (inactive) | -0.0043 | -0.118 | -0.481 | -0.448 | -0.134 | 0.786 | 0.896 | -1.76 | -0.347 | -1.35 | -0.289 | -0.394 | 1.41 | 0.628 | 0.239 | 1.64 | -0.54 | -0.304 (inactive)
CCOC(=O)[C@H](CC(C)C)NC(=O)CCC1CC(OC(=O)NCCc2ccc(F)cc2)CC2(CCCC(COC(=O)NCCC(C)C)O2)O1 (stereo not given in full) | 0.281 | -0.375 (inactive) | 0.128 | -0.177 | 0.269 | 0.596 | -0.14 | -0.163 | 0.301 | 0.816 | 1.79 | 0.0471 | 0.459 | 0.818 | 0.601 | 0.0263 | 0.427 | 0.304 | 0.421 | 0.403 (inactive)
C#CCCCON=C1[C@H]2CCn3c(=O)n(-c4ccccc4)c(=O)n3[C@H]2[C@H](O)[C@@H]2O[C@H]12 | 0.37 | -0.377 (inactive) | -0.0601 | -0.142 | -0.181 | -0.169 | -0.0252 | 0.131 | 0.609 | 0.184 | 0.303 | 0.875 | 0.093 | 0.436 | 0.295 | 0.27 | 0.94 | 0.66 | 0.107 | -1.32 (inactive)
COC(=O)CC=C[C@@H](C)[C@@H](C=NO[C@H](C)c1cn([C@H](CO)Cc2ccccc2)nn1)OC | 0.113 | 0.215 (inactive) | 0.118 | -0.118 | -0.16 | 0.188 | 0.456 | 0.804 | 0.944 | 0.254 | 3.43 | 0.544 | -0.144 | 0.236 | 0.517 | 0.827 | -0.826 | 0.71 | 0.268 | -0.165 (inactive)
CCOC(=O)CCN1C(=O)[C@H]2[C@H]3[C@H](O)[C@H](O)CC(=NNC(=O)OCc4ccccc4)[C@@H]3CC[C@H]2C1=O | 0.576 | 0.406 (inactive) | -0.0864 | -0.117 | 0.21 | -0.0034 | 0.32 | 1.19 | 0.393 | 1 | 0.553 | 0.687 | 0.538 | 0.986 | 0.937 | 0.55 | 0.319 | 0.699 | 0.304 | 0.195 (inactive)
